# Rab9 promoter act: activates the Rab9 promoter | Huh7 Rab9 promoter-luciferase reporter, luminescence, 24 h | Potency, µM (doses to about 9.22 µM), for inactives: at the highest dose activation, negative = inhibition, usual class: activators | actives 2.8% (n = 320,000) | AID 485297; also: % of control where 0% means no effect; nearly all actives have a fitted effect of over 60% in size
#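 Quantitative HTS format; Huh7 Rab9-luciferase reporter cells (1500/well) receive compound 2 h post-plating, incubate 24 h at 37 °C, then get luciferase reagent for 10 min before luminescence reading.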
# KinaseGlo FLuc: blocks Kinase-Glo luciferase, a counter-screen artifact; Q27757; Kinase-Glo luciferase, ATP luminescence, 8 min; Potency, µM (top dose mostly 38.3 µM), without a hit: at the top dose activity change, negative = inhibition, most hits filed as inhibitors; actives 0.28% (n = 200,000); also: % is scaled to controls: 0 for no effect and ±100 for the full control effect; nearly all actives have a fitted effect of over 60% in size
#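 Inhibition of Kinase-Glo luciferase light generation was assessed at 10 uM ATP in pH 7.2 imidazole buffer, with luminescence measured after eight minutes at ambient temperature.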
# ELG1 genotoxic: induces genotoxicity in HEK293T cells with luciferase-tagged ELG1. HEK293T ELG1-luciferase reporter, luminescence, 16 h. AID 504466. Potency, µM (titrated, usually from 46 µM), for inactives: at the top dose activity change, positive = activation, actives largely listed as activators. actives 1.3% (n = 330,000); also: % of control where 0% means no effect; nearly all actives have a fitted effect of over 60% in size
#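 Genotoxicity was scored as increased ELG1-luciferase reporter signal, measured by ONE-Glo luminescence (30 min, room temperature). Compound or vehicle exposure of the HEK293T reporter cells lasted 16 hr at 37°C.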
# FLuc modulator: firefly luciferase modulation, counter-screen for miR-21 project. purified FLuc, Km substrates, luminescence inhibition. Potency, µM (series often up to 57.5 µM), inactives show at the top dose activity change, negative = inhibition, hits mostly inhibitors. actives 6.9% (n = 360,000);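 also: plate controls were vehicle for no effect and reference inhibitor for full effect; nearly all actives have a fitted effect of over 55% in size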
# Target sequence (P08659 whole entry, looked up): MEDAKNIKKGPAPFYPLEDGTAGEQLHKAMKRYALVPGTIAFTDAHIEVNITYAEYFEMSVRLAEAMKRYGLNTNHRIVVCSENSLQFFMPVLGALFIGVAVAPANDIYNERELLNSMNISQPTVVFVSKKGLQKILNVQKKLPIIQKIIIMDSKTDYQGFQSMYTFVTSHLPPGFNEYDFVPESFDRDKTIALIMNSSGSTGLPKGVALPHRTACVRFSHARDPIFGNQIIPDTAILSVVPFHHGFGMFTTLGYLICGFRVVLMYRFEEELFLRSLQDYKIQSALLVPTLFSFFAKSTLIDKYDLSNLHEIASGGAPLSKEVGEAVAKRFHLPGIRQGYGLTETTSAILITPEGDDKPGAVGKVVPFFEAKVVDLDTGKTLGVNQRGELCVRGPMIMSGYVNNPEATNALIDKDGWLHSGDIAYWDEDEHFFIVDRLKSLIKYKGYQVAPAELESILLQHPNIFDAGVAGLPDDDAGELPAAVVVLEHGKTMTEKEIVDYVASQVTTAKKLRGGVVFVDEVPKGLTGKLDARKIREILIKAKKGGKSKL
#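 Purified P. pyralis luciferase (10nM final) with 10uM D-luciferin and 10uM ATP (Km levels) in 50mM Tris acetate pH 7.5, 10mM Mg acetate, 0.01% Tween-20, 0.05% BSA; qHTS 6-point titration, ~60 µM downward; luminescence read.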
# NPC1 promoter act: activators of NPC1 promoter; Huh7 NPC1 promoter luciferase reporter, 24 h; Potency, µM (doses to about 9.22 µM), without a hit: top-dose activation, usual class: activators; actives 2.4% (n = 320,000); AID 485313; also: % of control where 0% means no effect; nearly all actives have a fitted effect of over 60% in size
#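 Quantitative HTS used a cell-based reporter: Huh7 cells stably bearing the NPC1 promoter upstream of luciferase were treated with compounds for 24 h, and promoter activation was read as luminescence.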
# SMN2 splice up: SMN2 splice variant enhancement | actives 2.8% (n = 210,000) | Potency, µM (top dose mostly 46.1 µM), without a hit: at the highest dose activity change, positive = activation, actives largely listed as activators | AID 1458 | HEK293 SMN2-luciferase splicing reporter, luminescence, 30-36 h; also: % of control where 0% means no effect; nearly all actives have a fitted effect of over 55% in size
#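 HEK293 cells carry an SMN2 […]–luciferase reporter in which exon 7 inclusion puts luciferase in frame. Cells were plated 10-12 h before compound addition, then incubated 30-36 h at 37C. ONE-Glo luminescence was read; sodium butyrate at 4.5 mM final served as control.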
# * = called active by the depositor; ? = inconclusive; / = no result shown; [ ] = dose if it differs, or a comment. Rows were chosen to be rich in hits. Some 7.4% of all compounds tested hit in one or more screens of this group. Calls follow the shape of the dose curve; as a rule, active = well fitted curve in the direction sought with a large enough effect; inconclusive = small, poorly fitted or top-dose-only effect, or another doubt; inactive = no such curve, though single readings can be large; an effect the other way counts as inactive or inconclusive. Potency is read from the fitted curve at half-maximal effect.
SMILES,Rab9 promoter act,KinaseGlo FLuc,ELG1 genotoxic,FLuc modulator,NPC1 promoter act,SMN2 splice up
COc1ccc(/C=C2\Sc3ccc(C(=O)NCC4CCCO4)cc3N(C)C2=O)cc1 (stereo not drawn),-4%,/,1%,?,2%,/
Cc1c(Br)c([N+](=O)[O-])nn1CC(=O)Nc1ccc(Cc2ccncc2)cc1,-1%,-2%,-4%,-1%,-3%,-89%
O=C(NCCCSc1ccccc1)c1cnc(Cl)c(Cl)c1,0%,/,-2%,-10%,-10%,/
Cn1nccc1C(=O)Nc1ccc2c(c1)OCCO2,1.6µM*,13µM*,?,12µM*,3.2µM*,/
Cc1ccc(-c2ccc(SCC(=O)Nc3ccc4c(c3)OCCO4)nn2)cc1,16%,-7%,11%,1.9µM*,18%,23%
Fc1ccc(-c2nc(-c3cccs3)[nH]c2-c2ccc(F)cc2)cc1,-1%,0%,-5%,-5%,1%,-33%
O=C(NCc1cccnc1)Nc1cccc(Cl)c1,15%,/,8%,-2%,11%,/
CCSc1nnc(-c2ccc(Cl)cc2Cl)o1,?,-9%,4.1µM*,9.5µM*,2.5µM*,?
COc1cc(OC)cc(C(=O)Nc2cccc(-c3cn4cccnc4n3)c2)c1,/,/,/,-17%,/,/
O=C(Nc1ccc(NC(=O)c2cccs2)cc1)c1ccc(Br)cc1,/,/,/,-5%,/,6%
Cc1ccc(C(=O)NCCSC(C)(C)C)cc1,0.56µM*,-7%,1.8µM*,?,0.5µM*,10µM*
CCCOc1ccc(C(=O)Nc2ccc3c(c2)OCO3)cc1,2.8µM*,/,2.3µM*,2.1µM*,1µM*,/
Cc1[nH]nc(N=CC2=C(O)CC(C)(C)CC2=O)c1-c1ccccc1,0%,0%,18%,13µM*,-4%,-11%
CCc1cc(C(=O)c2ccc(OC)cc2)c(N)s1,-1%,/,1%,-2%,-6%,/
CCOc1ccc(-c2nnc(SCC(=O)NCc3ccccc3)nc2-c2ccc(OCC)c(OC)c2)cc1OC,/,/,/,6%,/,/
N#C/C(=C\c1ccc(-c2ccccc2Cl)o1)C(=O)Nc1nc2ccccc2s1,0%,-2%,5%,?,8%,-15%
Cc1cccc(Nc2nnc(SCC(=O)Nc3cccnc3Cl)s2)c1,11%,-25%,5%,6µM*,5%,-2%
CCN(CC)CCCNC(=O)c1ccc2c3n(nc2c1)-c1ccc(Cl)cc1CO3,0.89µM*,/,?,?,?,/
O=C(CCn1c(=O)c2cccn2c2cccnc21)NCc1ccccc1F,/,/,/,0%,/,/
CS(=O)(=O)c1cnc2c(-c3ccsc3)cnn2c1N,2.8µM*,-1%,21µM*,11µM*,2.8µM*,13µM*
O=C1/C(=C/Nc2cccc([N+](=O)[O-])c2)CCc2ccccc21,2.5µM*,-2%,?,2.7µM*,2.8µM*,11µM*
O=C(Nc1nc2ccc(Cl)cc2s1)c1ccc(Br)o1,1.1µM*,-5%,?,2.4µM*,3.5µM*,11µM*
O=C(Nc1ccc(C(=O)N2CCCCC2)cc1)c1cccs1,13%,/,?,?,14%,/
CC(NC(=O)COc1ccc(-c2nnco2)cc1)c1ccc(Cl)cc1Cl (stereo not drawn),-6%,/,-8%,3%,-4%,/
Cc1c(C(=O)Nc2ccc3c(c2)OCO3)sc2ncn(CC(=O)N3CC(C)CC(C)C3)c(=O)c12 (stereo not drawn),-2%,-7%,6%,0%,1%,5%
SMILES,Rab9 promoter act,KinaseGlo FLuc,ELG1 genotoxic,FLuc modulator,NPC1 promoter act,SMN2 splice up
CC1CCCN(c2ccc3nc4ccccc4c(=O)n3n2)C1 (stereo not drawn),?,?,-12%,1.1µM*,?,1.3µM*
COc1ccc2c(c1)CCc1c(C(=O)N(C)c3ccccc3)noc1-2,?,-1%,?,13µM*,?,5µM*
Cc1ccc(-c2cc3nc(-c4ccccc4)cc(N)n3n2)cc1,1.8µM*,-4%,?,?,?,7.1µM*
O=C(/C=C/c1ccc(O)cc1)c1ccc(NC2=C(N3CCCCC3)C(=O)c3ccccc3C2=O)cc1,-29%,-12%,-6%,7.6µM*,-35%,-99%
CC(C)(C)NC[C@H](O)COc1cccc2c1C[C@@H](O)[C@@H](O)C2,/,2%[17.1 µM],/,/,/,-13%[20.6 µM]
Cc1ccc(Nc2nc(N)nc(CCl)n2)c(C)c1,-49%,/,-17%,11µM*,-37%,/
CNc1nnc(CSc2nc3ccccc3s2)s1,?,-2%,?,?,24%,?
O=C(COC(=O)c1cnccn1)NCCc1ccc(Cl)cc1,-5%,/,1%,0%,-6%,/
C=Cc1ccc(N=Cc2c(O)ccc3ccccc23)cc1,-3%,/,-2%,19µM*,-3%,/
O=C(NCc1ccco1)c1cc(-c2ccc3c(c2)OCO3)on1,4µM*,-7%,?,?,2.5µM*,?
CC1=C(C(=O)Nc2cc(C)ccn2)C(c2ccc(C)cc2)C2=C(CCCC2=O)N1 (stereo not drawn),-7%,3%,13%,4%,-2%,10µM*
O=C1/C(=C/Nc2ccc3c(c2)OCO3)CCc2ccccc21,0.28µM*,2.8µM*,?,0.12µM*,0.89µM*,-76%
CCN1/C(=C2\C(=O)N(C)C(=S)N2C)C=Cc2cc(OC)ccc21,1%,-19%,4%,?,-3%,-12%
COc1ccc(C(=O)c2oc3ccc(OC)cc3c2NC(C)=O)cc1,1%,2%,4%,-2%,-1%,0%
CC1CCc2sc(C(=O)OCC(=O)NCc3ccc(F)cc3)cc2C1 (stereo not drawn),-1%,/,2%,0%,3%,/
CCOc1ccc(C(=O)Nc2cccc3ncccc23)cc1Cl,-1%,/,0%,-11%,-7%,/
Cc1ccc(C)c(S(=O)(=O)c2cn(Cc3ccccc3)c3cc(F)c(F)cc3c2=O)c1,/,/,/,-3%,/,-18%
COCC1CCCN(C(=O)c2ccc3nc(Cc4cccc(Cl)c4)oc3c2)C1 (stereo not drawn),2.2µM*,/,?,13µM*,3.2µM*,/
c1ccc(-c2csc(Nc3cccnc3)n2)nc1,?,0%,?,19µM*,?,?
N#CCCn1cc(/C=C(\C#N)c2nc3ccccc3s2)c(-c2ccc(F)cc2)n1,1%,7%,6%,-2%,-25%,-8%
N#Cc1nc(-c2ccccc2F)oc1NCc1ccccc1,-8%,-3%,6%,-16%,-3%,9%

# Compound activity as filed in PubChem.
